GLD-1 TGE inh: GLD-1-TGE RNA interaction inhibition (C. elegans); inhibition, % at 5.96 µM; purified GLD-1 + fluorescein TGE RNA, fluorescence polarization; Q17339; 320,000 tested, 0.44% active;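 active means percent inhibition above a per-plate cutoff, the plate mean of test compounds plus 3 SD, cut at about 30% in these data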;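 further: 0% = DMSO wells with GLD-1 and probe and 100% = wells lacking GLD-1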
Mcl1-Noxa inh: disrupts binding of human Mcl-1 to Noxa peptide | 220,000 tested, 1.5% active | TR-FRET Mcl-1/Noxa peptide binding, 2 h | inhibition, % at 21.7 µM;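 active means compounds that cut the protein-peptide binding signal by more than 50% relative to plate controls in a single-dose test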;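 further: His-tagged Mcl-1 with rhodamine Noxa BH3 peptide and terbium anti-His antibody; 0% = Mcl-1 plus Noxa peptide wells and 100% = peptide-only wells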
Target sequence (Q07820 whole entry, looked up): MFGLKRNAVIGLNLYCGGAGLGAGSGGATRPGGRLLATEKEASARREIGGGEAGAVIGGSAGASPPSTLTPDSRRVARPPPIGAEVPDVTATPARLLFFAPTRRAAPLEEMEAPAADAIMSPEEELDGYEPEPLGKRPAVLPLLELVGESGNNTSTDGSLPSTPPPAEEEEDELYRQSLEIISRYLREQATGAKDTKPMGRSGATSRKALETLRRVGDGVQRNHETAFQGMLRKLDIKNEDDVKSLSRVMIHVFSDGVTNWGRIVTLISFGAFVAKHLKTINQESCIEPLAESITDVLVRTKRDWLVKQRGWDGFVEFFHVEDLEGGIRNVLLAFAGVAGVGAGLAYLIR
Mcl-1 Bim block: disrupts Bim peptide binding to human Mcl-1 | Bead-based flow cytometry, Bim peptide-Mcl-1 binding | Q07820 | inhibition, % at 10 µM | 190,000 tested, 0.1% active | AID 1009; in the data active means inhibition above about 40%;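 further: 0% = no compound tracer wells and 100% = peptide blocker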
Mcl1-Bid inh: disrupts binding of human Mcl-1 to Bid peptide | 220,000 tested, 0.97% active | Q07820 | TR-FRET Mcl-1/Bid-Dy647 peptide binding, 1536-well | inhibition, % at 21.7 µM;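 active means compounds that cut the binding signal by more than half at the single screening dose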;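 further: His-tagged Mcl-1 with europium anti-His antibody binding Bid BH3 peptide; 0% = Mcl-1 plus peptide wells and 100% = peptide-only wells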
BCLXL inh: inhibitors of human Bcl-xL | Q07817 | GST-Bcl-xL / FITC-Bim BH3 peptide fluorescence polarization | inhibition, % at 10.9 µM | 320,000 tested, 0.7% active;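 active means inhibition above the mean of all tested compounds plus 3 SD, cutoff set per campaign, cut at about 30% in these data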;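 further: 0% = DMSO wells and 100% = unlabeled Bim-BH3 peptide competitor; inhibitors lower millipolarization by displacing the labeled peptide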
Target sequence (Q07817 whole entry, looked up): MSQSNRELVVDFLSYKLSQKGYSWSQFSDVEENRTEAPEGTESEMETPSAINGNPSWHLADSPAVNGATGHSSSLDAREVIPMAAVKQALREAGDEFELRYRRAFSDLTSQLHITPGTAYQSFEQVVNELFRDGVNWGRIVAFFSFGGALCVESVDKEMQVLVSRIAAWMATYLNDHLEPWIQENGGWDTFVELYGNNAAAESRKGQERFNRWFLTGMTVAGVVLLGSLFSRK
MCL1-BIM inh: MCL1-BIM-BH3 interaction inhibition (human). Q07820. GST-MCL1 / FITC-Bim-BH3 fluorescence polarization. inhibition, % at 10.9 µM. 320,000 tested, 0.68% active;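 active means inhibition above the mean inhibition of all tested compounds plus 3 SD, set per campaign, cut at about 40% in these data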;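 further: 0% = DMSO wells and 100% = unlabeled Bim-BH3 peptide control; higher means more loss of mP so more displacement of Bim peptide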
Bcl-xL conf: Bcl-xL (human) inhibition, MCL1 counter-screen confirmation; shares compounds with MCL1-BIM inh; GST-Bcl-xL / FITC-Bim BH3 peptide FP binding; inhibition, % at 10.9 µM; 1,700 tested, 54% active;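 active means inhibition above a cutoff equal to the mean inhibition of all tested compounds plus 3 SD, cut at about 30% in these data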;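 further: 0% = DMSO wells and 100% = unlabeled Bim BH3 control peptide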
MCL1 inh confirm: confirmation of human MCL1 and BIM-BH3 interaction inhibitors; shares compounds with MCL1-BIM inh; GST-MCL1 / FITC-Bim-BH3 fluorescence polarization; inhibition, % at 10.9 µM; 1,700 tested, 61% active; AID 2168;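 active means inhibition above the average of all tested compounds plus 3 SD, cut at about 40% in these data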;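 further: 0% = DMSO wells and 100% = unlabeled Bim-BH3 control peptide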
Numbers without * were called inactive. Hits are enriched below; roughly 2.3% of the tested compounds scored in any of these assays.

What do the screens show for `Cc1cc(NC(=O)CSc2nc(C)c(C)n2CC(C)C)no1`?
GLD-1 TGE inh: 1

Results for Cc1ccc2nc(-c3ccc(O)c(O)c3)cn2c1 ?
GLD-1 TGE inh: 9; BCLXL inh: 23; MCL1-BIM inh: 40*; Bcl-xL conf: 61*; MCL1 inh confirm: 82*

Results for CCc1ccc(N(CC(=O)NCCc2ccccc2)C(=O)CCC(=O)Nc2ccccn2)cc1 ?
GLD-1 TGE inh: -1; BCLXL inh: 5; MCL1-BIM inh: 5

Results for O=C(Cn1c(=O)n(-c2ccc(F)cc2)c(=O)c2sccc21)NC1CCCCC1 ?
GLD-1 TGE inh: 8; Mcl1-Noxa inh: -48; Mcl-1 Bim block: -3; Mcl1-Bid inh: -12; BCLXL inh: 3; MCL1-BIM inh: -1

How did Cc1ccc(-n2[nH]c(C)c(C=Nc3ccc4[nH]c(=O)[nH]c4c3)c2=O)cc1C do in these assays?
GLD-1 TGE inh: 15; Mcl1-Noxa inh: 12; Mcl-1 Bim block: 2; Mcl1-Bid inh: -7; BCLXL inh: 60*; MCL1-BIM inh: 117*; Bcl-xL conf: 103*; MCL1 inh confirm: 130*

Results for O=C(CSc1nnnn1-c1ccc(Cl)cc1)NC1CCS(=O)(=O)C1 (stereo not drawn) ?
GLD-1 TGE inh: 7

Results for CCOC(=O)c1cc2c(ccn2C)n1CC(=O)N1CCN(c2ccc(F)cc2)CC1 ?
GLD-1 TGE inh: 8; Mcl1-Noxa inh: 12; Mcl-1 Bim block: 2; Mcl1-Bid inh: -97; BCLXL inh: 0; MCL1-BIM inh: -1

Results for CCCNC(=O)C(Cc1ccc(C(F)(F)P(=O)(OCC)OCC)cc1)NC(=O)c1ccc(C#N)cc1 (stereo not drawn) ?
GLD-1 TGE inh: 4

What do the screens show for `N#C/C(=C\c1sc(N2CCOCC2)nc1-c1ccccc1)C(=O)Nc1cccc2ccccc12`?
Mcl1-Noxa inh: 21; Mcl-1 Bim block: 0; Mcl1-Bid inh: 57*

What do the screens show for `N#C/C(=C\c1cccs1)C(=O)Nc1ccccn1`?
GLD-1 TGE inh: 30; Mcl1-Noxa inh: 18; Mcl1-Bid inh: -10; BCLXL inh: 55*; MCL1-BIM inh: 57*; Bcl-xL conf: 49*; MCL1 inh confirm: 71*

What do the screens show for `Cc1cc(=O)[nH]c(-n2[nH]c3c(c2=O)CCCC3)n1`?
GLD-1 TGE inh: 53*; Mcl1-Noxa inh: -23; Mcl-1 Bim block: -2; Mcl1-Bid inh: -61; BCLXL inh: 67*; MCL1-BIM inh: 71*; Bcl-xL conf: 32*; MCL1 inh confirm: 40*

How did Cc1cccc(N2C(=O)c3cccc4c(N(C)CCO)ccc(c34)C2=O)c1 do in these assays?
GLD-1 TGE inh: 176*; Mcl1-Noxa inh: -86; Mcl-1 Bim block: -1; Mcl1-Bid inh: -6; BCLXL inh: 183*; MCL1-BIM inh: active; Bcl-xL conf: 169*; MCL1 inh confirm: active

What do the screens show for `CCOC(=O)C1CCCN(C(=O)/C(=C/c2ccco2)NC(=O)c2ccccc2)C1` (stereo not drawn)?
GLD-1 TGE inh: 4; BCLXL inh: 12; MCL1-BIM inh: 3

How did COc1ccc(Cl)cc1C(=O)NNC(=O)CSc1nnc2ccccn12 do in these assays?
GLD-1 TGE inh: -8; Mcl1-Noxa inh: 4; Mcl-1 Bim block: 0; Mcl1-Bid inh: -22; BCLXL inh: 5; MCL1-BIM inh: 40*; Bcl-xL conf: 1; MCL1 inh confirm: 20

Results for COC(=O)C1=C(O)/C(=C\c2ccc(CNS(=O)(=O)c3ccccc3)o2)N=C1C ?
GLD-1 TGE inh: 27; Mcl1-Noxa inh: 27; Mcl-1 Bim block: -4; Mcl1-Bid inh: -59; BCLXL inh: 45*; MCL1-BIM inh: 48*; Bcl-xL conf: 31*; MCL1 inh confirm: 54*

Results for Cc1noc(C)c1NC(=O)N(C)C[C@H]1Oc2ccc(NS(=O)(=O)c3cn(C)cn3)cc2C(=O)N([C@H](C)CO)C[C@@H]1C ?
GLD-1 TGE inh: 3

What do the screens show for `N=C1SC(CC(=O)Nc2ccccc2[N+](=O)[O-])C(=O)N1c1ccccc1` (stereo not drawn)?
GLD-1 TGE inh: -4; Mcl1-Noxa inh: 2; Mcl1-Bid inh: -2; BCLXL inh: 4; MCL1-BIM inh: -1

Results for COc1ccc(CCNc2nc3ccccc3n3nnnc23)cc1OC ?
GLD-1 TGE inh: 16; Mcl1-Noxa inh: 20; Mcl-1 Bim block: 3; Mcl1-Bid inh: -3; BCLXL inh: 54*; MCL1-BIM inh: 55*; Bcl-xL conf: 29; MCL1 inh confirm: 30

How did O=C(O)c1ccccc1NCc1ccco1 do in these assays?
GLD-1 TGE inh: -3; Mcl1-Noxa inh: 5; Mcl1-Bid inh: -22; BCLXL inh: 3; MCL1-BIM inh: 11

How did CCCC[C@@H](CN[C@H](C)CNC)NCC1CCC(C(C)(C)C)CC1 (stereo partly drawn) do in these assays?
GLD-1 TGE inh: 11; BCLXL inh: 4; MCL1-BIM inh: 8

What do the screens show for `CCc1ccccc1NC(=O)N[C@H](C(=O)O)C(C)CC` (stereo partly drawn)?
GLD-1 TGE inh: 3; Mcl1-Noxa inh: -3; Mcl-1 Bim block: -5; Mcl1-Bid inh: -15; BCLXL inh: 4; MCL1-BIM inh: 5

What do the screens show for `COC(=O)CCC(=O)OC1(C)C(=O)C=C2C=C(c3ccsc3)OC=C2C1=O` (stereo not drawn)?
GLD-1 TGE inh: 28; BCLXL inh: 21; MCL1-BIM inh: 51*; Bcl-xL conf: 29; MCL1 inh confirm: 77*

How did Cc1ccccc1-c1nc(Cc2ccccc2)no1 do in these assays?
GLD-1 TGE inh: 7; Mcl1-Noxa inh: 5; Mcl-1 Bim block: 4; Mcl1-Bid inh: -11; BCLXL inh: 6; MCL1-BIM inh: 44*; Bcl-xL conf: 3; MCL1 inh confirm: -4

What do the screens show for `S=C(Nc1ccc(N2CCOCC2)cc1)Nc1ccc2nc(-c3ccco3)c(-c3ccco3)nc2c1`?
GLD-1 TGE inh: 129*; Mcl1-Noxa inh: 81*; Mcl-1 Bim block: -5; Mcl1-Bid inh: -10; BCLXL inh: 188*; MCL1-BIM inh: active; Bcl-xL conf: 118*; MCL1 inh confirm: 150*

What do the screens show for `O=C1c2ccccc2-c2onc3c(N4CCN(CCO)CC4)cc(N4CCN(C(=O)c5ccco5)CC4)c1c23`?
GLD-1 TGE inh: 12; BCLXL inh: 63*; MCL1-BIM inh: 83*; Bcl-xL conf: 53*; MCL1 inh confirm: 58*

Assay outcomes (PubChem BioAssay)
